# Reference: the supplement of paper PMC9135407
# Where “and” joins values, the source holds several entries; their conditions need not be identical. Equal entries are not always repeated. Structures can show the parent of a compound that is named as a salt. The campaign covered roughly 5,800 compounds. About 620 (11%) showed activity. The sample as a whole holds a higher share of actives than the screen did. Values without a mark were called inactive.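 The calls were made as follows: active = score above a cut-off or among the top three wells of a plate; in these data no inactive exceeds 0.85.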
# System: primary human hepatic stellate cells (donor 1)
# Experiment: scaled lipid accumulation score (0 = DMSO-like, 1 = nortriptyline-like); higher = stronger HSC inactivation (lipid re-accumulation), active = hit call of the paper
# Conditions: 48 h
# [1] = library stock concentration: 3.33 mM
# [2] = library stock concentration: 10 mM
# [3] = library stock concentration: 1 mM
# [4] = library stock concentration: 80 uM
# [5] = library stock concentration: 400 uM
# [6] = library stock concentration: 2 mM
smiles,measurement,setting,value
CN(C)Cc1c(C(=O)NCCOc2ccc(C(=O)NO)cc2)oc2ccccc12,scaled lipid accumulation score,[1],0.855 (active)
same,scaled lipid accumulation score,[2],1.01 (active)
Cc1cc(C)c(N(Cc2ccccc2)S(=O)(=O)c2ccc(OCCNC(=O)c3cc4ccccc4o3)cc2)c(C(=O)NO)c1,scaled lipid accumulation score,[2],≤ -0.001
COc1ccc(C(=O)NCc2ccc(OCCN(C)C)cc2)cc1OC,scaled lipid accumulation score,[2],0.061 and 0.313
CC(/C=C1\SC(=S)N(CC(=O)O)C1=O)=C\c1ccccc1 [Epalrestat],scaled lipid accumulation score,[1],≤ 0
same,scaled lipid accumulation score,[2],≤ 0
O=C(O)CCCC=CCC1C2CCC(O2)C1CNNC(=O)Nc1ccccc1 (stereo unspecified),scaled lipid accumulation score,[3],≤ 0 and ≤ -0.021
O=C(O)[C@]1(O)C[C@@H](O)[C@@H](O)[C@H](O)C1 [Quinic acid],scaled lipid accumulation score,,≤ 0
Cc1c(C(=O)c2ccccc2)c(N)c(-c2ccccc2)n1Cc1ccc(Cl)cc1,scaled lipid accumulation score,[3],≤ 0
CCCCCCCCCCCCCCCCCCOC[C@H](COP(=O)([O-])OCC[N+](C)(C)C)OC(C)=O,scaled lipid accumulation score,[3],≤ 0 and ≤ -0.021
CC(=O)Nc1nc(C)c(-c2ccc(Cl)c(S(=O)(=O)NCCO)c2)s1,scaled lipid accumulation score,[4],≤ -0.016
same,scaled lipid accumulation score,[5],≤ -0.016
same,scaled lipid accumulation score,[6],≤ -0.016
same,scaled lipid accumulation score,[1],≤ 0
same,scaled lipid accumulation score,[2],≤ 0 and ≤ -0.016
O=c1oc2c(O)c(O)cc3c(=O)oc4c(O)c(O)cc1c4c23 [Ellagic acid],scaled lipid accumulation score,[4],≤ 0
same,scaled lipid accumulation score,[5],≤ 0
same,scaled lipid accumulation score,[6],≤ 0
same,scaled lipid accumulation score,[2],≤ 0
CN(C)c1ccc(-c2nc3c(N4CCN(CC(=O)Nc5nccs5)CC4)c(Cl)cnc3[nH]2)cc1,scaled lipid accumulation score,[1],0.858 (active)
same,scaled lipid accumulation score,[2],0.949 (active)
O=C(c1cccc(Cl)c1F)N1CCN(Cc2cccc(Nc3nccs3)n2)CC1,scaled lipid accumulation score,[1],≤ 0
same,scaled lipid accumulation score,[2],0.453
"CCCCC/C=C/C=C1/C(=O)C=C[C@@H]1C/C=C\CCCC(=O)O [15-deoxy-.DELTA.12,14-Prostaglandin J2]",scaled lipid accumulation score,[3],≤ 0
CSc1ccc(C(=O)c2[nH]c(=O)[nH]c2C)cc1 [Enoximone],scaled lipid accumulation score,[2],0.125
Cc1cc(NC2CCCCC2)nc(-n2nc(C)cc2C)n1,scaled lipid accumulation score,[2],≤ -0.03
COc1c(C)cnc(Cn2cnc3c(Cl)nc(N)nc32)c1C [listing 1 of 2 here],scaled lipid accumulation score,[2],0.768
COc1c(C)cnc(Cn2cnc3c(Cl)nc(N)nc32)c1C [listing 2 of 2 here],scaled lipid accumulation score,[1],0.885 (active)
COc1ccc2[nH]c([S+]([O-])Cc3ncc(C)c(OC)c3C)nc2n1 (stereo unspecified) [Tenatoprazole],scaled lipid accumulation score,library stock concentration: 5.8 mM,0.081
N#CC(=Cc1cc(Cl)cc(Cl)c1)c1cccnc1,scaled lipid accumulation score,library stock concentration: 18.2 mM,0.033
CN(C[C@@H]1COCCO1)S(=O)(=O)Nc1ccc2ccc3ncc(-c4cnn(C)c4)cc3c(=O)c2c1,scaled lipid accumulation score,[1],≤ 0
same,scaled lipid accumulation score,[2],≤ 0
O.O.O.O.O.O.O.O.O.O.O.O.O.O.O.O.O=S(=O)([O][Al])OC[C@H]1O[C@@](COS(=O)(=O)[O][Al])(O[C@H]2O[C@H](COS(=O)(=O)[O][Al])[C@@H](OS(=O)(=O)[O][Al])[C@H](OS(=O)(=O)[O][Al])[C@H]2OS(=O)(=O)[O][Al])[C@@H](OS(=O)(=O)[O][Al])[C@@H]1OS(=O)(=O)[O][Al] [Sucralfate sodium (10% w/v in dmso)],scaled lipid accumulation score,library stock concentration: 900 uM,≤ 0
COc1ccc2[nH]c(I)c(CCNC(C)=O)c2c1 [2-Iodomelatonin],scaled lipid accumulation score,[2],0.011
CN(C)CCCn1cc(C2=C(c3c[nH]c4ccccc34)C(=O)NC2=O)c2ccccc21 [listing 1 of 2 here],scaled lipid accumulation score,[1],0.071
same,scaled lipid accumulation score,[2],0.777
same,scaled lipid accumulation score,library stock concentration: 12.1 mM,0.519
CN(C)CCCn1cc(C2=C(c3c[nH]c4ccccc34)C(=O)NC2=O)c2ccccc21 [listing 2 of 2 here],scaled lipid accumulation score,[2],1.04 (active)
COc1ccc2c(c1)c(C1=C(c3c[nH]c4ccccc34)C(=O)NC1=O)cn2CCCN(C)C,scaled lipid accumulation score,[3],0.018
same,scaled lipid accumulation score,[1],0.054 and ≤ 0
same,scaled lipid accumulation score,[2],0.706
CN(C)CCCn1cc(C2=C(c3c[nH]c4ccccc34)C(=O)NC2=O)c2ccccc21 [Bisindolylmaleimide I],scaled lipid accumulation score,[1],0.663
CCCCC[C@H](O)/C=C/C=C\C/C=C\C/C=C\CCCC(=O)O,scaled lipid accumulation score,library stock concentration: 100 uM,≤ -0.02
COc1nc(C)cnc1NS(=O)(=O)c1cccnc1-c1ccc(-c2nnco2)cc1 [Zibotentan (ZD4054)],scaled lipid accumulation score,[1],≤ 0
same,scaled lipid accumulation score,[2],≤ 0
OCC(O)C(O)CO (stereo unspecified) [Erythritol],scaled lipid accumulation score,[1],≤ 0
same,scaled lipid accumulation score,[2],≤ -0.001
CNCCCN1c2ccccc2CCc2ccccc21.Cl [Desipramine hydrochloride] [listing 1 of 2 here],scaled lipid accumulation score,[2],1.15 (active)
CNCCCN1c2ccccc2CCc2ccccc21.Cl [Desipramine hydrochloride] [listing 2 of 2 here],scaled lipid accumulation score,,0.887 (active)
CNCCCN1c2ccccc2CCc2ccccc21.Cl,scaled lipid accumulation score,[2],0.969 (active)
CNCCCN1c2ccccc2CCc2ccccc21 [Desipramine hydrochloride],scaled lipid accumulation score,library stock concentration: 6.6 mM,0.471
same,scaled lipid accumulation score,[2],0.667
CCCCC1CCC(c2nc(-c3ccncc3)no2)CC1 (stereo unspecified),scaled lipid accumulation score,[3],0.03
same,scaled lipid accumulation score,[2],≤ -0.001
CC(C)N(C[C@H]1O[C@@H](n2cnc3c(N)ncnc32)[C@H](O)[C@@H]1O)[C@H]1C[C@@H](CCc2nc3cc(C(C)(C)C)ccc3[nH]2)C1,scaled lipid accumulation score,[1],≤ 0
same,scaled lipid accumulation score,[2],0.467
CC(C)OC(=O)OCOP(=O)(CO[C@H](C)Cn1cnc2c(N)ncnc21)OCOC(=O)OC(C)C [Tenofovir Disoproxil Fumarate],scaled lipid accumulation score,[1],≤ 0
same,scaled lipid accumulation score,[2],≤ 0
CCc1c(Cl)c(O)c(Cl)c(O)c1C(=O)O[C@H]1[C@H](O)[C@H](OC)[C@H](OC/C2=C\C=C\C[C@H](O)/C(C)=C/[C@H](CC)[C@@H](O[C@@H]3OC(C)(C)[C@@H](OC(=O)C(C)C)[C@H](O)[C@@H]3O)/C(C)=C/C(C)=C/C[C@@H]([C@@H](C)O)OC2=O)O[C@@H]1C [Fidaxomicin],scaled lipid accumulation score,[1],≤ 0
same,scaled lipid accumulation score,[2],0.125
COc1ccc(CCN(C)CCCOc2ccc(S(=O)(=O)c3c(C(C)C)c4ccccc4n3C)cc2)cc1OC,scaled lipid accumulation score,[2],0.445
